Laboratory results published in PubChem BioAssay AID778 (Sanford-Burnham Center for Chemical Genomics, 2007).
Out of some 96,000 compounds screened, about 20,000 (21%) were called active. Only a sample is shown. A number with no mark means an inactive call.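 Rule for the calls: active = CYP2C19 inhibition above a set limit at 5 µM in the primary screen (cut at about 50% in these data); inactive = the rest.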

The compounds below were run against Cytochrome P450 2C19 (Homo sapiens) (UniProt P33261) (assay: blockers of cytochrome P450 2C19 activity – biochemical, luminescence, ADME assay, primary screen (AID 778;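 note: plate controls were negative control wells for no effect and 2.5 mM tranylcypromine positive control for full effect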)). Conditions: CYP2C19 Supersomes, luciferin-H EGE luminescence, 30 min; at 5 µM; active compounds read high.
Chain of Cytochrome P450 2C19 (Homo sapiens) (P33261 whole entry, looked up): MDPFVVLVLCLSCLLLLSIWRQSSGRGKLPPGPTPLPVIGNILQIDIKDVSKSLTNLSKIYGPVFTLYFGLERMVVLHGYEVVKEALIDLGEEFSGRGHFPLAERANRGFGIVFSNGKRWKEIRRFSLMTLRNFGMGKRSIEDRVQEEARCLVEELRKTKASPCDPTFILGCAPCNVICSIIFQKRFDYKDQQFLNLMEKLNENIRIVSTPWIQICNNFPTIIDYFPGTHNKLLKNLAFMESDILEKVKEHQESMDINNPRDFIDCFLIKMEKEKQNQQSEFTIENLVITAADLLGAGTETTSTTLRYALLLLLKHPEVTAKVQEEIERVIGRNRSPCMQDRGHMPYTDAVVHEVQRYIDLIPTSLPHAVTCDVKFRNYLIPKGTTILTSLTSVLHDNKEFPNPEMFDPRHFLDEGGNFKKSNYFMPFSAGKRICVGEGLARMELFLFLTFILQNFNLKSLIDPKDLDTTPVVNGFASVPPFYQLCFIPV
`CC(C)c1nnc(NC(=O)C2CCCN2S(=O)(=O)c2ccc(Cl)cc2)s1` (stereo not drawn) gave an inhibition of 17.2%. For `CC(=O)Nc1cc2ccc(OC(C)=O)cc2oc1=O`, the inhibition was 8%. In the case of `COc1ccc(CNC(=O)c2cc3c(=O)n4ccccc4nc3n(CC3CCCO3)c2=N)cc1` (stereo not drawn), the inhibition is reported as 6.2%. Compound `O=C1Nc2ccc(Br)cc2/C1=N/N=C/C1=C(N2CCOCC2)C(=C\c2ccccc2)/CC1` has an inhibition of -1.8%. With `Cn1c2c(c(=O)n(C)c1=O)C(c1cccc([N+](=O)[O-])c1)Nc1ccccc1O2` (stereo not drawn) the inhibition was 18.9%. In the case of `O=C1CC(c2ccccc2)C(=O)N1c1cccc(O)c1` (stereo not drawn), the inhibition is reported as 60.7% (active). `O=C(CSc1nnc(-c2cccnc2)n1Cc1ccco1)c1ccc(Cl)c(Cl)c1` was tested, and the inhibition was 79.7% (active). Work on `CCCNC(=O)c1c(N)n(-c2ccc(S(N)(=O)=O)cc2)c2nc3ccccc3nc12` yielded an inhibition of -13.2%. Work on `COc1cc(OC)c(C(=O)NC2CCCCCC2)cc1OC` yielded an inhibition of 43.7%. Compound `O=C(NCCCNCc1ccccc1)c1ccc(/C=N/O)nc1` has an inhibition of -13.4%. `Cc1ccc(S(=O)(=O)NCC(C)NS(C)(=O)=O)cc1` (stereo not drawn) gave an inhibition of 16.9%. With `CN1CCN(C(=O)Cn2c(C(F)(F)F)nc3ccccc32)CC1` the inhibition was -11.1%. `CSCCC(NC(=O)c1ccco1)C(=O)OCC(=O)Nc1ncc(Cl)c(C)c1Cl` (stereo not drawn) was tested, and the inhibition was 12.9%. Compound `COc1cccc(OC)c1OCCN1CCN(C(=O)c2ccco2)CC1` has an inhibition of 21%. `CC(C)(C)Cc1nnc(NC(=O)c2cc(-c3ccccc3)nc3ccccc23)s1` gave an inhibition of 11.9%. In the case of `Cc1ccc(S(=O)(=O)/N=C(\CN2CCOCC2)N2CCOCC2)cc1`, the inhibition is reported as -1.3%. With `Cn1nc(-c2ccc(Cl)cc2)c2cc(C(=O)NCc3ccco3)sc21` the inhibition was 24.9%. With `CCn1nc(C(=O)OCC(=O)N2c3ccccc3CC2C)c2ccccc2c1=O` (stereo not drawn) the inhibition was 66.9% (active). `O=C(O)c1ccc(NS(=O)(=O)c2cccc3nsnc23)cc1` showed an inhibition of 2%. In the case of `CCOC(=O)CN1C(=O)C(O)(CC(=O)c2ccccn2)c2ccccc21` (stereo not drawn), the inhibition is reported as 6.5%. In the case of `O=C(C(NS(=O)(=O)c1cccc2nsnc12)c1ccccc1)N1CCN(c2ccccc2)CC1` (stereo not drawn), the inhibition is reported as 86.3% (active). With `COC(=O)Cc1c(C)c2ccc(OCC(=O)NCc3ccc4c(c3)OCO4)cc2oc1=O` the inhibition was 21.2%. In the case of `CCOC(=O)c1csc(NC(=O)c2ccc(S(=O)(=O)N3CCCC3)cc2)n1`, the inhibition is reported as -7%. With `O=C(CC1N=C2c3ccccc3N=C(SCc3ccccc3Cl)N2C1=O)NCc1ccco1` (stereo not drawn) the inhibition was 37.8%. Work on `Cc1ccccc1CSc1nnc(-c2ccccn2)n1N` yielded an inhibition of 43.6%. `Cc1cc(C)c(OCC(=O)N/N=C/c2ccco2)c(C)c1` gave an inhibition of 41.2%. `CCN(CC)c1nc(-c2ccccc2)cc(C(F)(F)F)c1C#N` was tested, and the inhibition was 11.4%. In the case of `Fc1ccc(-n2c(Cc3ccccc3)nnc2SCc2nc(-c3ccc(Cl)cc3)no2)cc1`, the inhibition is reported as 80% (active). Work on `Cc1cc(-c2ccccc2)n2nc(C)c(-c3ccccc3)c2n1` yielded an inhibition of 30.7%. For `Cc1ccc(C)c(S(=O)(=O)n2cnc3ccccc32)c1`, the inhibition was -11.2%. `CN1C(=O)C(CC(N)=O)N(NC(=O)c2ccc(Cl)cc2)C1=S` (stereo not drawn) was tested, and the inhibition was -7.8%. In the case of `COC(=O)C1(S(=O)(=O)C2(C(=O)OC)CCCC2)CCCC1`, the inhibition is reported as 65.4% (active). In the case of `O=C(CSc1nc2ccccc2o1)N1CCN(c2ccccc2)CC1`, the inhibition is reported as 55.6% (active). In the case of `O=C1C=C(NCCNc2c(F)c(F)c(CO)c(F)c2F)CCC1`, the inhibition is reported as 4.9%. Compound `COc1ccccc1NC(=O)C1=C(C)Nc2ncnn2C1c1ccc(C)o1` (stereo not drawn) has an inhibition of 8.6%. For `O=C(Oc1ccccc1)Oc1ccc2c(c1)oc(=O)c1ccccc12`, the inhibition was -10.9%. Compound `CCn1c2c(c3ccc(OC)cc31)CCCC2=O` has an inhibition of 7.5%. In the case of `O=C(CCN1C(=O)c2ccncc2C1=O)Nc1ccc2c(c1)OCCO2`, the inhibition is reported as 2.4%. In the case of `Cc1cc(C(=O)Nc2ccccc2N2CCOCC2)c2ccccc2n1`, the inhibition is reported as 29.8%. `O=c1cc(CO)oc(CN2CCC(Cc3ccccc3)CC2)c1O` was tested, and the inhibition was 15.2%. With `Cc1nc(C)c(C(=O)N(c2ccc(C)c(C)c2)C(C(=O)NCc2ccco2)c2ccccc2)s1` (stereo not drawn) the inhibition was 7.8%. For `CCOc1ccc(CN(Cc2ccco2)S(=O)(=O)c2ccc(-n3cnnn3)c(OC)c2)cc1`, the inhibition was 57.7% (active). In the case of `O=C(NCc1ccco1)C1CCCN(S(=O)(=O)c2cnc[nH]2)C1` (stereo not drawn), the inhibition is reported as 55.3% (active). Work on `Cc1ccc(C2CC2C(=O)NN)cc1` (stereo not drawn) yielded an inhibition of 47.6%. With `CC1(C)CC(=O)C=C(NCCCNC2CCCCC2)C1` the inhibition was 9.8%. Work on `CN1CCCC(OC(=O)COc2ccc(Br)cc2)C1` (stereo not drawn) yielded an inhibition of 27%. `Cc1cc(=O)n2nc(N3CCCC(C(=O)NCCC4=CCCCC4)C3)sc2n1` (stereo not drawn) showed an inhibition of 35.1%. `CCOC(=O)c1[nH]cnc1C(=O)NC1CCCCC1` gave an inhibition of 18.3%.
